According to PubChem BioAssay (NCI):
This is part of a sample that, as a whole, favours compounds with a hit. Of some 83,000 tested, about 20% had one in any assay.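 Single-concentration screen, 48 h exposure, 96-well plates. Endpoint: percent growth. Below 10 = active.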 Values without a mark were called inactive. Active and inactive are the calls of the source.

Experiments:
Test in all cases: NCI-60 one-dose screen, 48 h (100 = growth as untreated, 0 = no growth, -100 = all killed)
Details in all cases: 10 µM unless noted
NCI-H23 lung = test system: NCI-H23 lung
NCI-H226 lung = test system: NCI-H226 lung
NCI-H322M lung = test system: NCI-H322M lung
HOP-62 NSCLC = test system: HOP-62 NSCLC
NCI-H460 lung = test system: NCI-H460 lung
HOP-92 NSCLC = test system: HOP-92 NSCLC
A549/ATCC NSCLC = test system: A549/ATCC NSCLC
786-0 renal = test system: 786-0 renal
COLO 205 colon = test system: COLO 205 colon
DU-145 prostate = test system: DU-145 prostate
K-562 leukemia = test system: K-562 leukemia
MALME-3M melanoma = test system: MALME-3M melanoma
MDA-MB-231 breast = test system: MDA-MB-231 breast
RXF 393 renal = test system: RXF 393 renal
SF-268 CNS = test system: SF-268 CNS
SF-295 CNS = test system: SF-295 CNS
SF-539 CNS = test system: SF-539 CNS
M14 melanoma = test system: M14 melanoma
UACC-257 melanoma = test system: UACC-257 melanoma

Row | Structure (SMILES) | growth (NCI-H23 lung) | growth (NCI-H226 lung) | growth (NCI-H322M lung) | growth (HOP-62 NSCLC) | growth (NCI-H460 lung) | growth (HOP-92 NSCLC) | growth (A549/ATCC NSCLC) | growth (786-0 renal) | growth (COLO 205 colon) | growth (DU-145 prostate) | growth (K-562 leukemia) | growth (MALME-3M melanoma) | growth (MDA-MB-231 breast) | growth (RXF 393 renal) | growth (SF-268 CNS) | growth (SF-295 CNS) | growth (SF-539 CNS) | growth (M14 melanoma) | growth (UACC-257 melanoma)
1 | Cc1nn(-c2ccccc2)c2nc3c(nc12)C1=NCCN1C(c1ccc(Cl)cc1)N3 (stereo unspecified) | 92.8% | 86.2% | 77.4% | 87.7% | 82.9% | 30.2% | 88.9% | 76.6% | -82.9% (active) | 89.9% | 5.26% (active) | 7.76% (active) | 66.8% | 70% | 84.9% | 94.6% | 95.1% | – | –
2 | CCCCCCCCCCCCCC | 92.5% | 106% | 105% | 98.2% | 108% | 91.3% | – | 99.4% | 108% | 135% | 113% | 113% | – | 112% | 120% | 99.2% | 109% | 115% | –
3 | N#Cc1ccc(-c2ccc(-c3cccs3)o2)cc1F | 76.9% | 81.8% | 83.3% | 35.7% | 88.1% | 50.5% | – | 67.2% | 86.2% | 88.1% | 83.7% | 86.6% | 82.2% | 77.2% | 70.7% | 75.5% | 78.1% | – | –
4 | NNc1ccc(S(N)(=O)=O)cc1 | 90.7% | 93.7% | 110% | 91.2% | 107% | 85.3% | – | 103% | 105% | 121% | 109% | 104% | – | 105% | 108% | 105% | 98.6% | 101% | –
5 | O=C(CCCN1CCC(O)(c2ccc(Br)cc2)CC1)c1ccc(F)cc1 | 68.3% | 99.5% | 81.8% | 64.3% | 76.8% | 98.9% | 73.5% | 69% | – | – | – | 86.8% | 40.7% | 49.8% | 83.4% | 54.7% | 77.8% | 18.6% | -21.9% (active)
